# From publication PMC7862700, “An all-to-all approach to the identification of sequence-specific readers for epigenetic DNA modifications on cytosine”
# Assays:
# Assay in all cases: DAPPL (digital affinity profiling via proximity ligation, sequencing); 10 mM Tris-HCl pH 7.5, 50 mM NaCl, 1 mM DTT, 4% glycerol, room temperature, 30 min; GST-TFs on glutathione beads, 16-mer random dsDNA library, 0.1% formaldehyde crosslink after washing; high values mean tight binding
# FLI1 = target: T1, FLI1 (Homo sapiens, UniProt Q01543 1-452); conditions: protein: recombinant; tags: N-terminal GST; dsDNA, one strand shown
# T1 sequence: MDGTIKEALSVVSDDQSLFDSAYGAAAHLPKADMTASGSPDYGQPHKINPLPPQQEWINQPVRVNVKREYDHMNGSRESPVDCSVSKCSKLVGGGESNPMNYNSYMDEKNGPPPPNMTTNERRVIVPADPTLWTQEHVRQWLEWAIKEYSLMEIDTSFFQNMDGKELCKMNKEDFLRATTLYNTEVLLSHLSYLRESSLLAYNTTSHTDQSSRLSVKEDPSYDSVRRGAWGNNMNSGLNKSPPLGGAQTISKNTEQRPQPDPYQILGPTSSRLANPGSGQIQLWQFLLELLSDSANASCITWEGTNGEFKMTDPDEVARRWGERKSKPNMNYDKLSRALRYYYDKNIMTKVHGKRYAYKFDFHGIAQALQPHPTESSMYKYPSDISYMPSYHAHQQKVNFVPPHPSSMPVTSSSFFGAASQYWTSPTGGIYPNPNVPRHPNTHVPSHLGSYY
# In short: (§1)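 GST fusions of human transcription factors were expressed in yeast and captured with glutathione beads. Once given DNA barcodes and pooled alongside a tag-only sample, they were incubated for 30 min at room temperature with 200 nmole of a random double-stranded 16-mer DNA library in Tris/NaCl/DTT/glycerol buffer, then washed, crosslinked (0.1% formaldehyde), proximity-ligated, PCR-amplified and sequenced on an Illumina NextSeq500. The binding signal of each hexamer is its read frequency for a factor divided by its frequency for the tag-only sample.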
# ELK1 = target: T2, ELK1 (Homo sapiens, UniProt P19419 1-428); conditions: protein: recombinant; tags: N-terminal GST; dsDNA, one strand shown
# T2 sequence: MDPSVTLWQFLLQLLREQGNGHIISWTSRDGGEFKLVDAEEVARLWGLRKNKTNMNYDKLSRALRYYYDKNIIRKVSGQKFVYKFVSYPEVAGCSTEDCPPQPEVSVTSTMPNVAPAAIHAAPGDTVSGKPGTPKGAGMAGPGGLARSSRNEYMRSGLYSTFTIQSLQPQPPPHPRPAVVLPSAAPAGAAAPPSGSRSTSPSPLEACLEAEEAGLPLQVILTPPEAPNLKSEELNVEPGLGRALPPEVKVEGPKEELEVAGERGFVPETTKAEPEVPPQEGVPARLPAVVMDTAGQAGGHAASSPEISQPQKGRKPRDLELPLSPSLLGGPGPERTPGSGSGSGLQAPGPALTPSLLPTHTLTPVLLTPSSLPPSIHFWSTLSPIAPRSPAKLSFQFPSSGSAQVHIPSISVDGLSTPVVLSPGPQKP
# In short: as §1
# GABPA = target: T3, GABPA (Homo sapiens, UniProt Q06546 1-454); conditions: protein: recombinant; tags: N-terminal GST; dsDNA, one strand shown
# T3 sequence: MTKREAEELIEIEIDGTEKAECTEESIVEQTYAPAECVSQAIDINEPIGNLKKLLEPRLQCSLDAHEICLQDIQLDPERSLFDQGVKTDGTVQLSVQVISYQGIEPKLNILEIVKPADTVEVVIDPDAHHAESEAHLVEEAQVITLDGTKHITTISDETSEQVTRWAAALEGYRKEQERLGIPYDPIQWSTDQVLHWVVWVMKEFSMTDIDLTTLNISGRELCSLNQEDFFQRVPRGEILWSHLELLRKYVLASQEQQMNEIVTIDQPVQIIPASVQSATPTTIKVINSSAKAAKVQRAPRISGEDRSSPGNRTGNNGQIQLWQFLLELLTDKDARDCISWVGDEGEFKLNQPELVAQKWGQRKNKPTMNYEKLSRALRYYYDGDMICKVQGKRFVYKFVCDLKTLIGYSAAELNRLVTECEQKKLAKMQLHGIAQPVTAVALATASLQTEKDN
# In short: as §1
# ERG = target: T4, ERG (Homo sapiens, UniProt P11308 1-479); conditions: protein: recombinant; tags: N-terminal GST; dsDNA, one strand shown
# T4 sequence: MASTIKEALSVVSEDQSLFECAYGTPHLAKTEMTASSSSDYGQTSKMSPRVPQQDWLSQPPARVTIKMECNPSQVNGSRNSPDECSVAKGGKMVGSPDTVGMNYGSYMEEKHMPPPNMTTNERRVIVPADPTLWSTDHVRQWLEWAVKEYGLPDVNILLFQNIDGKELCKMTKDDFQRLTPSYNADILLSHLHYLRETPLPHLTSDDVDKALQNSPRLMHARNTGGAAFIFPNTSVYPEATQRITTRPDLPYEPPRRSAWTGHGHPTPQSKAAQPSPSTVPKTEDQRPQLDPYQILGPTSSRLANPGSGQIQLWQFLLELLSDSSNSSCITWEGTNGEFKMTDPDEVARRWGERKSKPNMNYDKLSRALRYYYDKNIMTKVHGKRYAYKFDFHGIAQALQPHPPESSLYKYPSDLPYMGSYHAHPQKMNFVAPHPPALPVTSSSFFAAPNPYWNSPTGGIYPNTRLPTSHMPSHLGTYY
# In short: as §1
# ELF1 = ELF1 (Homo sapiens, UniProt P32519 1-619); conditions: protein: recombinant; tags: N-terminal GST; dsDNA, one strand shown
# Sequence of ELF1 (P32519 whole entry): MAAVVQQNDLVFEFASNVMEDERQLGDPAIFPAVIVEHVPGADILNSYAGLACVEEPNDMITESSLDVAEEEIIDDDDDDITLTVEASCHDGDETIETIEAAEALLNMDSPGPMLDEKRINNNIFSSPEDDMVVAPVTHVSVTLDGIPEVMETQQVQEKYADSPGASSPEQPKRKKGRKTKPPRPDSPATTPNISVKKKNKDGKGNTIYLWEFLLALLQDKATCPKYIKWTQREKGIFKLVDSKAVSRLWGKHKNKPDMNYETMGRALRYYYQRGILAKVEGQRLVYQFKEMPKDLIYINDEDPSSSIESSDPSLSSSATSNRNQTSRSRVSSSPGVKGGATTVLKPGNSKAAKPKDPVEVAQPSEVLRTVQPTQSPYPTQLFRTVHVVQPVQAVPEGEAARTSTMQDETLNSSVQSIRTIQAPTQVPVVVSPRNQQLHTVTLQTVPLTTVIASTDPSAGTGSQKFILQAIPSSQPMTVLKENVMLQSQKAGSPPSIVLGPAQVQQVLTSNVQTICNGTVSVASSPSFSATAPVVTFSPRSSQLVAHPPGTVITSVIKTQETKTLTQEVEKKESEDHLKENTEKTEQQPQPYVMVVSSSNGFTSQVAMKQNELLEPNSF
# In short: as §1
# EHF = target: T5, EHF (Homo sapiens, UniProt Q9NZC4 1-300); conditions: protein: recombinant; tags: N-terminal GST; dsDNA, one strand shown
# T5 sequence: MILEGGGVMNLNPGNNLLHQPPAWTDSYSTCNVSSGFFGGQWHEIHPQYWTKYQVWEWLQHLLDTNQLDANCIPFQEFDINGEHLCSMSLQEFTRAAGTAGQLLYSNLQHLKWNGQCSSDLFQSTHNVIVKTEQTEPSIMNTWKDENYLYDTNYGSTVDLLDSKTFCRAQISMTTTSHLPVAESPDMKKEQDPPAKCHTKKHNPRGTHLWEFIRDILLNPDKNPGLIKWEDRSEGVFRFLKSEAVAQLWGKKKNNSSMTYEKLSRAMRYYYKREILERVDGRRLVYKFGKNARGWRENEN
# In short: as §1
# SPI1 = SPI1 (Homo sapiens, UniProt P17947 1-270); conditions: protein: recombinant; tags: N-terminal GST; dsDNA, one strand shown
# In short: as §1
# SPIB = SPIB (Homo sapiens, UniProt Q01892 1-262); conditions: protein: recombinant; tags: N-terminal GST; dsDNA, one strand shown
# Sequence of SPIB (Q01892 whole entry): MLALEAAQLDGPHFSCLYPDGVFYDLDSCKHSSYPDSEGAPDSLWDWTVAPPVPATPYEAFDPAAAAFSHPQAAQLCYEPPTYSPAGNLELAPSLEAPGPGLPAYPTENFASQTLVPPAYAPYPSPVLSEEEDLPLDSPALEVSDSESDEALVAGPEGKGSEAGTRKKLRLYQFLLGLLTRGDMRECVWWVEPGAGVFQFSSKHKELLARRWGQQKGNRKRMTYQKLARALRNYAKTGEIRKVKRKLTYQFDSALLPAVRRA
# In short: as §1
# ELK3 = target: T6, ELK3 (Homo sapiens, UniProt P41970 1-407); conditions: protein: recombinant; tags: N-terminal GST; dsDNA, one strand shown
# T6 sequence: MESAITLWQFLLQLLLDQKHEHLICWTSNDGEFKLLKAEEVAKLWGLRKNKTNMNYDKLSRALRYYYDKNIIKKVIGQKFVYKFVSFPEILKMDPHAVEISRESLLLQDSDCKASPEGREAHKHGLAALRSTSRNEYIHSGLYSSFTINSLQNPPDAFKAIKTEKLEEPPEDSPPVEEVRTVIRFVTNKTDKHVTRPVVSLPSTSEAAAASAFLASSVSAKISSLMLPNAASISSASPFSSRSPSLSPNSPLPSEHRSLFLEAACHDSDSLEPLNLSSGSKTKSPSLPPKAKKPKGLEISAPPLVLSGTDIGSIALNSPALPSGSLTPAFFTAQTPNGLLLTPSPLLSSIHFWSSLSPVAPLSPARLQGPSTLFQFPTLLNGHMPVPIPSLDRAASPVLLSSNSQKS
# In short: as §1
# FEV = target: T7, FEV (Homo sapiens, UniProt Q99581 1-238); conditions: protein: recombinant; tags: N-terminal GST; dsDNA, one strand shown
# T7 sequence: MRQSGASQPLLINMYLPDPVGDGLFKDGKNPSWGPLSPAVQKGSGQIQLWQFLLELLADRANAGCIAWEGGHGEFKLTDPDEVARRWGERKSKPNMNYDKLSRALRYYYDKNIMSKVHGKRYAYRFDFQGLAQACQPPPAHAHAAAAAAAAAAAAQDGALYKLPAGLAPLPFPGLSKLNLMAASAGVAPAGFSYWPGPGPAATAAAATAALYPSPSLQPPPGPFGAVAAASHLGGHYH
# In short: as §1
# ETV5 = ETV5 (Homo sapiens, UniProt P41161 1-510); conditions: protein: recombinant; tags: N-terminal GST; dsDNA, one strand shown
# Sequence of ETV5 (P41161 whole entry): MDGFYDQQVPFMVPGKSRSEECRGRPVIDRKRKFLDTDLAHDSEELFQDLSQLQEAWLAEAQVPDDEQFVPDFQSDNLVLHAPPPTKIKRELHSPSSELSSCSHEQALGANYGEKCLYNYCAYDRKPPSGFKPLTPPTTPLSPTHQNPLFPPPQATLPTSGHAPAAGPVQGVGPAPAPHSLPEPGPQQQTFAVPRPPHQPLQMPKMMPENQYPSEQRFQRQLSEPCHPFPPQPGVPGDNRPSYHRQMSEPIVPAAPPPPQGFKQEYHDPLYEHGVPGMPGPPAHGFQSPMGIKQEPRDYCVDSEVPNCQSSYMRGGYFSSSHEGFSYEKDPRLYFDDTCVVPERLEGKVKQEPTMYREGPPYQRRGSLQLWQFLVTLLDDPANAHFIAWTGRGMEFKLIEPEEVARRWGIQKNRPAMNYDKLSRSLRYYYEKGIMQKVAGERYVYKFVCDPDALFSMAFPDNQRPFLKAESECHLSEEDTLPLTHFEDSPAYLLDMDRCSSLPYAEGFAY
# In short: as §1
# HSF1 = HSF1 (Homo sapiens, UniProt Q00613 1-529); conditions: protein: recombinant; tags: N-terminal GST; chain copies: 3; dsDNA, one strand shown
# Sequence of HSF1 (Q00613 whole entry): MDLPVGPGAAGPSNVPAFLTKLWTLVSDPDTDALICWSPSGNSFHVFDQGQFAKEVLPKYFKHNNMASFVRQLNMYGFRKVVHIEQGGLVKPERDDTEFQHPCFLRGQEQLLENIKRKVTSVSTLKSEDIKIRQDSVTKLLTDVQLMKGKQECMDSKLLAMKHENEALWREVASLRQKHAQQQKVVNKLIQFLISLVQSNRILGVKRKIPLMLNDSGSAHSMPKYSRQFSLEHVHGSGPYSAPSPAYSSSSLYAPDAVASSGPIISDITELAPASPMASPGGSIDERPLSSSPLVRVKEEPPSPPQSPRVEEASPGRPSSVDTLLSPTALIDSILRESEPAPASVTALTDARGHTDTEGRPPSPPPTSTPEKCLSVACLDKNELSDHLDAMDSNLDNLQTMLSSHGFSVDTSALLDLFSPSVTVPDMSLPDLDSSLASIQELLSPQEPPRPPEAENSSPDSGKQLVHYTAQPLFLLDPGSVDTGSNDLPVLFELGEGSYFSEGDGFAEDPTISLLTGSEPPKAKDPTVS
# In short: as §1
# SPIC = target: T8, SPIC (Homo sapiens, UniProt Q8N5J4 1-248); conditions: protein: recombinant; tags: N-terminal GST; dsDNA, one strand shown
# T8 sequence: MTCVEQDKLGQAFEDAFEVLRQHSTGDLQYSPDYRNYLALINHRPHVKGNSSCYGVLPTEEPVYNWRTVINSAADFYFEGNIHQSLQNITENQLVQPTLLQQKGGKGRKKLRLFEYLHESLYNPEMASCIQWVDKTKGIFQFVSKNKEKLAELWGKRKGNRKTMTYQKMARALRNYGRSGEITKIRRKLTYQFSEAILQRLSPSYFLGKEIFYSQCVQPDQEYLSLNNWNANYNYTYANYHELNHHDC
# In short: as §1
# ELF4 = ELF4 (Homo sapiens, UniProt Q99607 1-663); conditions: protein: recombinant; tags: N-terminal GST; dsDNA, one strand shown
# Sequence of ELF4 (Q99607 whole entry): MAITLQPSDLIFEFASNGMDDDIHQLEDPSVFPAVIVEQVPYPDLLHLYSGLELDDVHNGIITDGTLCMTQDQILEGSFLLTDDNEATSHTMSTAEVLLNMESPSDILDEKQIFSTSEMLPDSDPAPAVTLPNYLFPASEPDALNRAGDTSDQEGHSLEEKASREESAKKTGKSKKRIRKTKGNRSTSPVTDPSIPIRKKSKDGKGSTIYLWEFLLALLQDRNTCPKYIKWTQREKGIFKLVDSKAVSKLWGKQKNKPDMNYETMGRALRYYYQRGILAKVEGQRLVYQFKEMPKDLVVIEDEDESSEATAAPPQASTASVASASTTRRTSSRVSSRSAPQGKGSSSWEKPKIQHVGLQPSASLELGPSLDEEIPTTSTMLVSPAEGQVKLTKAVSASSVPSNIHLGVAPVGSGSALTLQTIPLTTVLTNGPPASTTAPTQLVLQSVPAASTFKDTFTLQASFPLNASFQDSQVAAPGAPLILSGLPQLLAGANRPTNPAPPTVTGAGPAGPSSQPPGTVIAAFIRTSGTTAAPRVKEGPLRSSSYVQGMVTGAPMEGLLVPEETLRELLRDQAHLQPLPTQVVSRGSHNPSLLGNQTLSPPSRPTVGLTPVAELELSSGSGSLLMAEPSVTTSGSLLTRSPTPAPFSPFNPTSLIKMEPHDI
# In short: as §1
# ELK4 = target: T9, ELK4 (Homo sapiens, UniProt P28324-2 1-405); conditions: protein: recombinant; tags: N-terminal GST; dsDNA, one strand shown
# T9 sequence: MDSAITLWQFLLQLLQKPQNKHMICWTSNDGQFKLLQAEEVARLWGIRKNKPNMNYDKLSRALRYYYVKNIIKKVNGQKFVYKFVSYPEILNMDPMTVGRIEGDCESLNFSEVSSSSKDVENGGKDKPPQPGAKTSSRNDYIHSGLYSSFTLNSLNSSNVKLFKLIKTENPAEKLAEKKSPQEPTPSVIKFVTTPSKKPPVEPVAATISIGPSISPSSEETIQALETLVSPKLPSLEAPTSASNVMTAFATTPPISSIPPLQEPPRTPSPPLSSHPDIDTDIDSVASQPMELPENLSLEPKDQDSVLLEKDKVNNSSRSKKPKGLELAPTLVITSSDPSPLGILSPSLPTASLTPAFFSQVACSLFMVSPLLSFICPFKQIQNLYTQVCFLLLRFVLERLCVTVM
# In short: as §1
# ETV2 = target: T10, ETV2 (Homo sapiens, UniProt O00321 1-342); conditions: protein: recombinant; tags: N-terminal GST; dsDNA, one strand shown
# T10 sequence: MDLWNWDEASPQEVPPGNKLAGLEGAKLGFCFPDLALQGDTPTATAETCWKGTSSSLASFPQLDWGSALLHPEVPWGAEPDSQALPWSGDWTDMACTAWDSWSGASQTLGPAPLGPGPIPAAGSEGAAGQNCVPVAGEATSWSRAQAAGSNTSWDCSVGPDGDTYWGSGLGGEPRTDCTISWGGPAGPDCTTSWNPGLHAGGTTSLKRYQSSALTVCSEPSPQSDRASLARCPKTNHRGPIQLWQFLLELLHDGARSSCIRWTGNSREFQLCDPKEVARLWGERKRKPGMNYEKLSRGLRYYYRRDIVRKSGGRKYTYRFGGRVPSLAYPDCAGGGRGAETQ
# In short: as §1
# ELF3 = target: T11, ELF3 (Homo sapiens, UniProt P78545 1-371); conditions: protein: recombinant; tags: N-terminal GST; dsDNA, one strand shown
# T11 sequence: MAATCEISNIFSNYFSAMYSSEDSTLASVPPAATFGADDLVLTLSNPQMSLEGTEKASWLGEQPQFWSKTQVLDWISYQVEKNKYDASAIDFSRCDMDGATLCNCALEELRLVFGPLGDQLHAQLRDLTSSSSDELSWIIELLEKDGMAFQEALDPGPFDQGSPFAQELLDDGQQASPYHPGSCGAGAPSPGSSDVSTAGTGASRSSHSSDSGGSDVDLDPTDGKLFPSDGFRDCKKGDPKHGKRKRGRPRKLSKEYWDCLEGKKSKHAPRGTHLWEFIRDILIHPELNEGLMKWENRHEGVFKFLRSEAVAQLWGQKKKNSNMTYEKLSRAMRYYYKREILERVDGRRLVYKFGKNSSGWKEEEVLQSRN
# In short: as §1
# CRX = CRX (Homo sapiens, UniProt O43186 1-299); conditions: protein: recombinant; tags: N-terminal GST; dsDNA, one strand shown
# Sequence of CRX (O43186 whole entry): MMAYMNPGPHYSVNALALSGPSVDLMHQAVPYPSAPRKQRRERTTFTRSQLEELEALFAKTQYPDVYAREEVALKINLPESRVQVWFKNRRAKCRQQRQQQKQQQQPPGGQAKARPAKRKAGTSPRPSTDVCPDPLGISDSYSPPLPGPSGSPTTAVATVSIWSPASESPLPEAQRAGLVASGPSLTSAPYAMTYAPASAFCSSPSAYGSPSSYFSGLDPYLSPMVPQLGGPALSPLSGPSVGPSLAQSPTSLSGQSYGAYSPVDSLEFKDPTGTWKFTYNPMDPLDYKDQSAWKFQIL
# In short: as §1
# ETV1 = ETV1 (Homo sapiens, UniProt P50549 1-477); conditions: protein: recombinant; tags: N-terminal GST; dsDNA, one strand shown
# Sequence of ETV1 (P50549 whole entry): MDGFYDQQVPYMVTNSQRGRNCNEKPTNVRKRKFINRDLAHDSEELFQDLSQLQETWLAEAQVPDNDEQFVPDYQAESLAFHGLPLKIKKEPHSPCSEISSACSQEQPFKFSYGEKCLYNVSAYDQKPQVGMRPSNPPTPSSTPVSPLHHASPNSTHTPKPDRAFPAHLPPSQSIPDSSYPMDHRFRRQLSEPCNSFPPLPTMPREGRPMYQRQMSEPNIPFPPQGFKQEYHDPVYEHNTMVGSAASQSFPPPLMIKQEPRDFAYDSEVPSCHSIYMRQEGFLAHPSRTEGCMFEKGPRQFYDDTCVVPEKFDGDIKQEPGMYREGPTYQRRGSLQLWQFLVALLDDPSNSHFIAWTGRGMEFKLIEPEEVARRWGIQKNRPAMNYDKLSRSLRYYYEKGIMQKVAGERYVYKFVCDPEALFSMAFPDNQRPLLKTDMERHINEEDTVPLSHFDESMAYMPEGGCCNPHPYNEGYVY
# In short: as §1
sequence,measurement,setting,value
GAATTC,binding signal,FLI1,"1.41 fold enrichment (6-mer frequency, TF over GST control)"
same,binding signal,ELK1,"1.29 fold enrichment (6-mer frequency, TF over GST control)"
same,binding signal,GABPA,"1.31 fold enrichment (6-mer frequency, TF over GST control)"
same,binding signal,ERG,"1.36 fold enrichment (6-mer frequency, TF over GST control)"
same,binding signal,ELF1,"1.31 fold enrichment (6-mer frequency, TF over GST control)"
same,binding signal,EHF,"1.43 fold enrichment (6-mer frequency, TF over GST control)"
same,binding signal,SPI1,"1.43 fold enrichment (6-mer frequency, TF over GST control)"
same,binding signal,SPIB,"1.38 fold enrichment (6-mer frequency, TF over GST control)"
same,binding signal,ELK3,"1.38 fold enrichment (6-mer frequency, TF over GST control)"
same,binding signal,FEV,"1.39 fold enrichment (6-mer frequency, TF over GST control)"
same,binding signal,ETV5,"1.42 fold enrichment (6-mer frequency, TF over GST control)"
same,binding signal,HSF1,"1.59 fold enrichment (6-mer frequency, TF over GST control)"
same,binding signal,SPIC,"1.51 fold enrichment (6-mer frequency, TF over GST control)"
same,binding signal,ELF4,"1.36 fold enrichment (6-mer frequency, TF over GST control)"
same,binding signal,ELK4,"1.27 fold enrichment (6-mer frequency, TF over GST control)"
same,binding signal,ETV2,"1.39 fold enrichment (6-mer frequency, TF over GST control)"
same,binding signal,ELF3,"1.13 fold enrichment (6-mer frequency, TF over GST control)"
same,binding signal,CRX,"1.14 fold enrichment (6-mer frequency, TF over GST control)"
same,binding signal,ETV1,"1.34 fold enrichment (6-mer frequency, TF over GST control)"
